Experimental findings from the antibiotic and cytotoxicity screens of Wong et al. (2023) are described below.

Screen size: about 39,000 compounds; about 500 (1.3%) were called active. The sample as a whole holds a higher share of actives than the screen did.

This assay concerns S. aureus RN4220. As to the kind of experiment: growth inhibition call (relative growth <= 0.2). Particulars: 50 µM.
With `C[C@H]1CN([C@@H](C)CO)C(=O)c2cccc(NS(=O)(=O)c3ccc(F)cc3)c2O[C@H]1CN(C)Cc1ccc(Cl)c(Cl)c1`, the growth inhibition call is “inactive”.

As to `Oc1ccc(O)cc1`, the growth inhibition call was “inactive”.

For `COCCOC(=O)N1C(=O)[C@@]2(c3cc(C#CC4=CCCCC4)ccc31)[C@H](C(=O)N1CCN(c3ncccn3)CC1)[C@H]1C(=O)O[C@H](c3ccccc3)[C@H](c3ccccc3)N1[C@@H]2c1ccc(OCCO)cc1`, the growth inhibition call is “inactive”.

For `Cn1nnnc1SCC1=C(C(=O)[O-])N2C(=O)C(NC(=O)C(OC=O)c3ccccc3)C2SC1.[Na+]` (configuration not stated), the growth inhibition call is “active”.

Regarding `C[C@@H]1CN([C@H](C)CO)C(=O)c2cccc(NC(=O)Nc3ccc(C(F)(F)F)cc3)c2O[C@@H]1CN(C)CC1CCCCC1`, the growth inhibition call was “active”.

For `Cc1ccc(C(=O)Oc2ccc(/C=N/c3cccs3)cc2)cc1`, the growth inhibition call was “inactive”.

Regarding `COc1ccc(NC(=O)N(C)C[C@H]2Oc3c(NC(=O)c4cnccn4)cccc3C(=O)N([C@@H](C)CO)C[C@@H]2C)cc1`, the growth inhibition call is “inactive”.

On to `C[C@@H]1CN([C@H](C)CO)C(=O)c2cccc(NC(=O)Nc3cccc4ccccc34)c2O[C@@H]1CN(C)C(=O)Nc1ccc2c(c1)OCO2`, for which the growth inhibition call was “inactive”.

Take `O=C(C[C@@H]1CC[C@@H]2[C@H](COC[C@@H](O)CN2C(=O)Nc2cccc(F)c2)O1)NCCCN1CCOCC1`: the growth inhibition call is “inactive”.

As to `C[C@H](CO)N1C[C@H](C)[C@@H](CN(C)CC2CC2)OCCCC[C@H](C)Oc2ccc(NC(=O)CCCCCC(=O)Nc3ccccc3N)cc2C1=O`, the growth inhibition call was “inactive”.

For `CCNC1CC(N)C(OC2OC(CN)=CCC2N)C(O)C1OC1OCC(C)(O)C(NC)C1O.O=S(=O)(O)O.O=S(=O)(O)O` (configuration not stated), the growth inhibition call was “inactive”.

For `COc1ccc(S(=O)(=O)N(C)C[C@H]2Oc3ccc(NC(=O)C4CC4)cc3C(=O)N([C@@H](C)CO)C[C@@H]2C)cc1`, the growth inhibition call is “inactive”.

For `CN1C(=O)[C@H]2[C@H](C1=O)[C@H]1C=C(c3ccc(CO)cc3)[C@@H]2[C@H](c2cccs2)N1Cc1cccc(OC(F)(F)F)c1`, the growth inhibition call was “active”.

Turning to `O=C(C[C@H]1CC[C@H]2[C@@H](COC[C@H](O)CN2C(=O)Nc2ccc(Cl)cc2)O1)NC1Cc2ccccc2C1`, the growth inhibition call is “active”.

On to `N[C@@H](C(=O)N[C@@H]1C(=O)N2C(C(=O)O)=C(Cl)CS[C@H]12)c1ccccc1`, for which the growth inhibition call was “active”.

Turning to `CC(C)NC(=O)N(C)C[C@@H]1Oc2ccc(NC(=O)C3CCCCC3)cc2C(=O)N([C@@H](C)CO)C[C@@H]1C`, the growth inhibition call is “inactive”.

Take `C[C@@H]1CCCCO[C@@H](CN(C)C(=O)Nc2ccc(C(F)(F)F)cc2)[C@@H](C)CN([C@H](C)CO)C(=O)c2cc(NS(=O)(=O)c3cn(C)cn3)ccc2O1`: the growth inhibition call was “inactive”.

For `C[C@H]1CN([C@@H](C)CO)C(=O)Cc2cc(NC(=O)CCCCCC(=O)Nc3ccccc3N)ccc2O[C@@H]1CN(C)C(=O)Nc1ccc(C(F)(F)F)cc1`, the growth inhibition call was “inactive”.

Take `O=C1O[C@@H](c2ccccc2)[C@@H](c2ccccc2)N2[C@@H](c3ccc(O)cc3)[C@]3(C(=O)Nc4ccc(C#CC5=CCCCC5)cc43)[C@@H](C(=O)N3CCCCCCC3)[C@H]12`: the growth inhibition call was “inactive”.

`C[C@@H]1CN([C@H](C)CO)S(=O)(=O)c2ccc(C#CC3CCCCC3)cc2O[C@@H]1CN(C)C(=O)Cc1ccncc1`: the growth inhibition call is “inactive”.

As for `CNC1C(O)C(OC2C(N)CC(N)C(OC3OC(CN)=CCC3N)C2O)OCC1(C)O.O=S(=O)(O)O` (configuration not stated), the growth inhibition call was “active”.

Consider `C[C@@H]1CN([C@H](C)CO)C(=O)c2cc(NC(=O)Nc3ccc4c(c3)OCO4)ccc2O[C@@H](C)CCCCO[C@@H]1CN(C)C(=O)c1ccccc1`, for which the growth inhibition call was “inactive”.

As for `c1ccc(Nc2nc3c(ccc4ccccc43)s2)cc1`, the growth inhibition call was “inactive”.

As for `COc1ccc(S(=O)(=O)N(C)C[C@@H]2OCc3cn(nn3)CCCC(=O)N([C@H](C)CO)C[C@H]2C)cc1`, the growth inhibition call is “inactive”.

On to `Nc1nc(/C(=C/CC(=O)O)C(=O)N[C@@H]2C(=O)N3C(C(=O)O)=CCS[C@H]23)cs1`, for which the growth inhibition call was “inactive”.

On to `O=C(C[C@H]1CC[C@@H]2[C@H](COC[C@H](O)CN2C(=O)Nc2ccc(Cl)c(Cl)c2)O1)NCc1ccncc1`, for which the growth inhibition call is “inactive”.

As to `C[C@H](CO)N1C[C@H](C)[C@H](CN(C)C(=O)c2ccccc2)OCCCC[C@H](C)Oc2ccc(NC(=O)CCC(F)(F)F)cc2C1=O`, the growth inhibition call is “inactive”.

`C[C@@H]1CN([C@@H](C)CO)C(=O)CCCn2nncc2CO[C@H]1CN(C)C(=O)Nc1ccc(C(C)(C)C)cc1`: the growth inhibition call is “inactive”.

As to `C[C@@H]1CN([C@H](C)CO)C(=O)c2cc(/C=C/c3ccccc3)cnc2O[C@@H]1CN(C)C(=O)C1CCOCC1`, the growth inhibition call was “inactive”.

For the compound `C[C@H](CO)N1C[C@H](C)[C@@H](CN(C)Cc2ccc(Oc3ccccc3)cc2)Oc2c(NC(=O)C3CC3)cccc2C1=O`, the growth inhibition call was “inactive”.

Consider `Cc1nc2c(=O)n(C)c(=O)n(C)c2nc1Cl`, for which the growth inhibition call was “active”.

Take `C[C@@H]1CCCCO[C@@H](CN(C)C(=O)c2ccncc2)[C@H](C)CN([C@H](C)CO)C(=O)c2cc(NC(=O)C3CCCCC3)ccc2O1`: the growth inhibition call is “inactive”.

As for `CCCN(C)C[C@H]1OCCCC[C@@H](C)Oc2ccc(NC(=O)Nc3ccc(C(F)(F)F)cc3)cc2C(=O)N([C@H](C)CO)C[C@H]1C`, the growth inhibition call is “inactive”.

With `COc1c(C)cc(-c2cc3c(c(-c4ccccc4)n2)[Si](C(C)C)(C(C)C)O[C@H]3c2ccccc2)cc1C`, the growth inhibition call is “inactive”.

For the compound `C[C@H](CO)N1C[C@H](C)[C@H](CN(C)Cc2ccc(Cl)c(Cl)c2)Oc2ccc(NC(=O)Cn3cnnn3)cc2CC1=O`, the growth inhibition call is “inactive”.

For `C[C@H](CO)N1C[C@H](C)[C@@H](CN(C)Cc2ccc3c(c2)OCO3)Oc2c(NS(=O)(=O)c3cn(C)cn3)cccc2C1=O`, the growth inhibition call is “inactive”.

With `COc1ccc([C@@H](NC(=O)C2CCN(CCOc3ccc(Cl)cc3Cl)CC2)c2ccco2)cc1`, the growth inhibition call is “inactive”.

As for `Cc1noc(C)c1NC(=O)Nc1ccc2c(c1)C(=O)N([C@H](C)CO)C[C@@H](C)[C@H](CN(C)S(=O)(=O)c1ccc(Cl)cc1)OCCCC[C@@H](C)O2`, the growth inhibition call is “inactive”.

As for `COC(=O)C1=CC(CCCO)=C[C@@H](c2cccs2)N(Cc2cccc(OC(F)(F)F)c2)C=C1C(=O)OC`, the growth inhibition call was “active”.

In the case of `COC(=O)c1cn(CCNC(=O)[C@@H](NS(=O)(=O)c2ccc(C)cc2)C(C)C)nn1`, the growth inhibition call was “inactive”.

In the case of `CCCN(C)C[C@@H]1OCCCC[C@@H](C)Oc2ccc(NS(=O)(=O)c3cn(C)cn3)cc2C(=O)N([C@@H](C)CO)C[C@@H]1C`, the growth inhibition call was “inactive”.

Take `COc1ccc(S(=O)(=O)N(C)C[C@@H]2Oc3ccc(NC(=O)c4ccncc4)cc3C(=O)N([C@H](C)CO)C[C@@H]2C)cc1`: the growth inhibition call was “inactive”.

For the compound `COc1cc(Nc2nc3ccccc3nc2NS(=O)(=O)c2ccc(NC(=O)c3ccc(C)c(OC)c3)cc2)cc(OC)c1`, the growth inhibition call is “inactive”.

As for `O=C(N[C@H]1C=C[C@H](CC(=O)N2CCOCC2)O[C@@H]1CO)c1ccccn1`, the growth inhibition call is “inactive”.

With `Cc1noc(C)c1S(=O)(=O)Nc1ccc2c(c1)CC(=O)N([C@@H](C)CO)C[C@H](C)[C@@H](CN(C)Cc1ccncc1)O2`, the growth inhibition call was “inactive”.

For `O=C1OC2(c3ccc(O)cc3Oc3cc(O)ccc32)c2ccccc21`, the growth inhibition call was “inactive”.

Consider `C[C@@H]1CCCCO[C@@H](CN(C)Cc2ccncc2)[C@H](C)CN([C@H](C)CO)C(=O)c2cc(NC(=O)CCC(F)(F)F)ccc2O1`, for which the growth inhibition call is “inactive”.
